# Assay outcomes: PubChem, National Center for Advancing Translational Sciences (NCATS)
# In the library only some 18% were active in any assay of this set; here they are far more common.
# HepG2 viability: kills HepG2 cells in TGF-b inhibitor counter-screen | hit rate 0.76% among 410,000 | Potency, µM (titrated, usually from 46.1 µM), for the others: top-dose activity change, negative = cytotoxicity, hits mostly cytotoxic | HepG2 CAGA-GFP viability, ATP luminescence, 18 h; also: potency is read from the fitted curve at half-maximal effect
#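 CellTiter-Glo luminescence gave cytotoxicity after 18 hours at 37 degrees C. The cells were HepG2 CAGA-GFP in 1% FBS DMEM, stimulated with 500 pg/mL TGF-beta after compound addition. %Activity was normalised to no-cell wells (complete cell-killing) and DMSO (no toxicity), and curves were fitted and classified.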
# IL-1B inflam inh: blocks inflammasome-driven IL-1 beta release; THP-1 LPS/ATP IL-1B secretion, AlphaLISA, 16 h; stronger effect = lower value; activity change, % at 57.5 µM; hit rate 4.7% among 360,000; AID 743279; in the data active = activity change below about -50%; inconclusive = mostly about -30% to -49%; also: % is scaled to controls: 0 for no effect and ±100 for the full control effect
#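 THP-1 cells pretreated 1 hr with compounds (up to 57.5 uM final), then stimulated with LPS (250 ng/mL final) plus ATP (1.25 mM final); secreted IL-1B measured by AlphaLISA after 16 hr, decreased signal indicating inhibition.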
# TGFb inhibitor: inhibitors of TGF-b signaling. HepG2 CAGA-GFP TGF-b/SMAD3 reporter, GFP fluorescence, 18 h; TGF-beta stimulated, 500 pg/mL final. Potency, µM (doses to about 46.1 µM), without a hit: top-dose activity, negative = inhibition, actives largely listed as inhibitors. hit rate 1.2% among 410,000. AID 588855; also: potency is read from the fitted curve at half-maximal effect; % is scaled to controls: 0 for no effect and ±100 for the full control effect; nearly all actives have a fitted effect of over 65% in size
#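 GFP signal (ex488/em500-530) from TGF-beta-stimulated HEPG2 CAGA-GFP cells, 500 pg/mL final, 18 h at 37 degrees C in DMEM plus 1% FBS, normalized to unstimulated and DMSO-stimulated controls.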
# TDP1 inh: TDP1 (human) enzyme inhibition. Potency, µM (highest dose often 130 µM), without a hit: at the top dose activity change, negative = inhibition, actives largely listed as inhibitors. hit rate 0.28% among 350,000. recombinant TDP1, AlphaScreen DNA substrate cleavage. Q9NUW8; also: potency is read from the fitted curve at half-maximal effect; % is scaled to controls: 0 for no effect and ±100 for the full control effect; nearly all actives have a fitted effect of over 40% in size
# Target sequence (Q9NUW8 whole entry, looked up): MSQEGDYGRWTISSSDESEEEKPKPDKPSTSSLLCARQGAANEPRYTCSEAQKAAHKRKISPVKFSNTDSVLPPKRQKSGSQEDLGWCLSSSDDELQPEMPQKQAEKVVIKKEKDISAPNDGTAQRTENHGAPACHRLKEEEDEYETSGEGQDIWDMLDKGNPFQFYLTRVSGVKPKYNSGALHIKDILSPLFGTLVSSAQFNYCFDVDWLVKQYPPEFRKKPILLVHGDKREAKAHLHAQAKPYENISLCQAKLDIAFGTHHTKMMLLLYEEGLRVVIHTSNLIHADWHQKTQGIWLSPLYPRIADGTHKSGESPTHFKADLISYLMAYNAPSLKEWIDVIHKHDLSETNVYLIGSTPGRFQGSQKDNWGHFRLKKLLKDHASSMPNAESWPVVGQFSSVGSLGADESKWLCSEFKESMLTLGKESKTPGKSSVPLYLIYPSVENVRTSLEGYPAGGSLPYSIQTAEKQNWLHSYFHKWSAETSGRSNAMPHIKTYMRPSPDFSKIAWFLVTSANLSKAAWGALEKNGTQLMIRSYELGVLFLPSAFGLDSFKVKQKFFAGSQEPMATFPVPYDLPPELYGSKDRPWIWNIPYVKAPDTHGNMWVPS
#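 Tdp1 1 nM final; 15 min RT w/ cpd; substrate 15 nM, 5 min; beads 10 ug/ml, 10 min; AlphaScreen read. Neg ctrl: no enzyme.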
# DT40 TDP1 no CPT: qHTS for Inhibitors of human tyrosyl-DNA phosphodiesterase 1 (TDP1): qHTS in cells in absence of CPT; hit rate 15% among 420,000; AID 686978, 2013; DT40 Tdp1-/- hTDP1 cells, no CPT, ATP luminescence, 48 h; Potency, µM (highest dose often 46.2 µM), inactives show at the highest dose activity change, negative = growth inhibition, usual class: inhibitors; also: potency is read from the fitted curve at half-maximal effect; % is scaled to controls: 0 for no effect and ±100 for the full control effect; nearly all actives have a fitted effect of over 55% in size
#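 A cellular qHTS used chicken DT40 cells lacking endogenous Tdp1 but carrying stably transfected human TDP1. Compounds were applied without camptothecin, and cell growth kinetics were judged by ATP-dependent luminescence after ≥48 hr.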
# DT40 TDP1 CPT: DT40-hTDP1 cell growth loss with CPT; hit rate 12% among 420,000; AID 686979; chicken DT40 Tdp1-/-;hTDP1 cells + 20 nM CPT, ATP luminescence, 48 h; Potency, µM (doses to about 46.2 µM), without a hit: at the highest dose activity change, negative = growth inhibition, hits mostly inhibitors; also: potency is read from the fitted curve at half-maximal effect; % is scaled to controls: 0 for no effect and ±100 for the full control effect; nearly all actives have a fitted effect of over 55% in size
#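 Chicken DT40 Tdp1-/- cells stably complemented with human TDP1 were seeded at 400 cells/well in medium containing 20 nM camptothecin, exposed to pin-transferred compounds, and grown at 37 °C for at least 48 hr. Viability was read as ATP luminescence.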
# * = called active by the depositor; i = inactive; ? = inconclusive; . = no result shown; ! = not active in a repeat; [ ] = another dose, or the depositor's remark. Unless noted, calls follow the shape of the dose curve; as a rule, active = well fitted curve in the direction sought with a large enough effect; inconclusive = small, poorly fitted or top-dose-only effect, or another doubt; inactive = no such curve, though single readings can be large; an effect the other way counts as inactive or inconclusive.
SMILES,HepG2 viability,IL-1B inflam inh,TGFb inhibitor,TDP1 inh,DT40 TDP1 no CPT,DT40 TDP1 CPT
COc1cc(NC(=O)CCC(=O)c2cccs2)cc(OC)c1,-3%,i,-13%,0%,-11%,-8%
Cc1ccc(S(=O)(=O)N2CCCCC2)cc1C(=O)N(CCc1ccccc1)Cc1ccccc1,-53%,-14,?,-13%,10µM*,8.2µM*
Cc1ccccc1S(=O)(=O)N1[C@@H](c2ccc(F)cc2)C(C(=O)O)=CC[C@H]1c1ccc(Cl)cc1,-17%,16,?,1%,-7%,-10%
Fc1ccc(-c2csc(=Nc3cccc(C(F)(F)F)c3)n2Cc2ccc3c(c2)OCO3)cc1,-44%,.,?,3%,13µM*,13µM*
Cc1cc(C)nc(SCc2ccc(C(=O)N/N=C/c3cccc(O)c3O)cc2)n1,-17%,44,0%,-2%,5.8µM*,5.2µM*
CC(C)C[C@H](NC(=O)C1CC(=O)N(c2ccc3c(c2)OCCO3)C1)C(=O)N1CCCCC1 (some centres undefined),-8%,-12,?,-4%,12%,4%
CCN(CC(=O)Nc1ccccc1OC)C(=O)c1ccc(N(C)S(=O)(=O)c2ccc(C)cc2)cc1,-12%,-4,0%,2%,16µM*,15µM*
CCOC(=O)C1=C(CC)Nc2ccccc2N=C1NC(=O)CCNC(C)=O,26%,-5,13%,-4%,?,2%
O=[N+]([O-])c1ccccc1CSc1ccccn1,0%,-63*,-10%,4%,2%,-11%
CCC(C(=O)NC1CCCC1)n1c(C2CC2)nc2ccccc21 (centres undefined),.,20,.,.,-30%,-24%
Cc1ccc(OCC(=O)N2c3ccccc3CC2C)c([N+](=O)[O-])n1 (centres undefined),-26%,-7,-7%,5%,-87%,16µM*
CCCN1CCN(CCCNC(=O)CCCn2nc(C)c3sc4ccccc4c3c2=O)CC1,-14%,-14,-3%,2%,-9%,5%
CC(C)Cn1c(N)c(C(=O)COC(=O)Cc2cccc(C(F)(F)F)c2)c(=O)n(C)c1=O,-4%,11,-1%,.,21µM*,16µM*
CNCC[C@@H](Oc1ccccc1C)c1ccccc1,-26%,?,7%,-4%[56.1 µM],24µM*,?
Cn1c(SCC(=O)NCc2ccccc2)ncc(C(=O)Nc2ccccc2)c1=O,-5%,19,-6%,-2%,?,12µM*
CCc1ccc2[nH]c(=O)c(CN(Cc3cccs3)Cc3nnnn3Cc3ccccc3)cc2c1,-3%,.,?,2%,13µM*,?
COCOc1ccc(-c2ncc(OCCN3CCCC3=O)nc2NC(=O)c2cc3ccccc3s2)cc1,-3%,-23,-2%,.,?,?
COc1cc(OC)c(OC)cc1CNC(=O)c1cccc(S(=O)(=O)N2CCc3ccccc3C2)c1,-27%,9,-19%,1%,8.2µM*,13µM*
CCN(CC)CCCCCC(=O)Nc1ccccc1C(=O)Nc1ccccc1,0%,-9,20%,8%,7%,6%
O=C(c1ccccc1)c1ccc(OC(=O)C2CCCCC2)cc1,-4%,-4,-8%,-11%,3%,0%
Cc1ccccc1C(=O)NC(CC(C)C)C(=O)N1CCN(c2ccccc2)CC1 (centres undefined),-1%,6,5%,-9%,?,-26%
COc1ccc(C(=O)NCc2cnn(C)c2C)cc1OC1CCN(C(C)C)CC1,0%,i,11%,2%,-3%,10%
CS(=O)(=O)CCC(C(=O)Nc1cccc(C(F)(F)F)c1)N1Cc2ccccc2C1=O (centres undefined),-1%,.,-9%,5%,-18%,-10%
Cc1c(C(=O)N2CCCCC2)sc2ncnc(NCCN(C)C)c12,.,.,.,.,2%,17%
O=c1c(-c2ccc(Cl)cc2)nc2cncnc2n1Cc1ccccc1Cl,.,.,.,.,1%,11%
SMILES,HepG2 viability,IL-1B inflam inh,TGFb inhibitor,TDP1 inh,DT40 TDP1 no CPT,DT40 TDP1 CPT
O=C(CN1CCN(S(=O)(=O)c2ccc(Cl)cc2)CC1)Nc1ccc2c(c1)OCO2,4%,-19,-1%,6%,29µM*,?
CCOc1ccc(CCNC(=O)c2ccc3c(c2)nc2n3CCOC2)cc1OCC,3%,.,0%,3%,?,?
O=C(c1cc2ccccc2oc1=O)N(Cc1ccccc1F)C1CCS(=O)(=O)C1 (centres undefined),1%,-4,-5%,2%,14%,3%
COc1ccc(N(C(=O)c2ccc(Br)o2)C2C=CS(=O)(=O)C2)cc1 (centres undefined),11%,4,19%,4%,13µM*,13µM*
Cc1nonc1C1CCCN1Cc1nc(-c2ccccc2Cl)oc1C (centres undefined),-8%,24,-19%,0%,15µM*,?
Cc1csc(=O)n1CC(=O)OCC(=O)Nc1ccc(F)c(F)c1F,0%,-19,-17%,.,3%,?
CCc1ccc(NC(=O)c2ccc(CN3CC(=O)N4CCCCC4C3=O)cc2)cc1 (centres undefined),-26%,.,?,6%,21µM*,?
CN[C@H]1CC[C@@H](c2ccc(Cl)c(Cl)c2)c2ccccc21,.,-21,.,6%,15µM*,15µM*!
O=C1C=C(/C=C/c2ccccc2)C[C@@H](c2ccc3c(c2)OCO3)C1,-40%,-1,?,4%,-24%,?
Cc1oc(-c2ccccc2NC(=O)C2CCC2)nc1CNC(=O)c1ccc(C#CC(C)(C)O)cc1,.,.,.,.,-9%,-7%[9.04 µM]
CCc1nc2c(OCc3ccc(OC)cc3)cccn2c1N(C)C(=O)c1ccco1,-14%,-8,0%,.,?,-24%
O=C(CCCCn1c(=S)[nH]c2ccsc2c1=O)NCc1ccc2c(c1)OCO2,8%,-3,8%,-8%,18µM*,?
